# Measurements as given in PubChem BioAssay (NCATS).
# Inconclusive results are not listed. Where a call stands in place of a potency, no number is given. Calls of active or inactive are those of the source. Calls follow the shape of the dose curve; as a rule, active = well fitted inhibition curve with a large enough effect; inconclusive = small, poorly fitted or top-dose-only effect; inactive = flat fitted curve, though single readings scatter.
# Assay: qHTS to identify inhibitors of the type 1 interferon - major histocompatibility complex class I in skeletal muscle: primary screen against the NCATS Pharmaceutical Collection (AID 1347407);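 also: luminescence of HiBiT knocked into endogenous HLA-B as interferon-induced MHC class I level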
# Conditions: human skeletal muscle cells, IFN-b-induced MHC-I HiBiT luminescence, 24 h; series mostly up to 45.9 µM
# Summary of the method: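 HLA-B HiBiT myoblasts, dexamethasone-free growth medium + 4 ng/ml IFN-b; compounds pinned 1 h after seeding, […] from 46 uM; 24 h, 37 C, 5% CO2; lytic HiBiT detection, 10 min RT, luminescence.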
row,SMILES,Potency
1,CC(=O)O[C@]1(C(C)=O)CC[C@H]2[C@@H]3C=C(C)C4=CC(=O)CC[C@]4(C)[C@H]3CC[C@@]21C,inactive
2,CCC(C(=O)OCCOCCN(CC)CC)c1ccccc1 (stereo not drawn),inactive
3,CN(C)CCOC(=O)C(c1ccccc1)C1(O)CCCC1 (stereo not drawn),inactive
4,C[N+]12CCC(CC1)C(OC(=O)C(O)(c1ccccc1)c1ccccc1)C2 (stereo not drawn),inactive
5,CC(=O)Nc1ccc(OCC(O)CNC(C)C)cc1 (stereo not drawn),inactive
6,O=C(Nc1cccc(C2=NCCN2)c1)Nc1cccc(C2=NCCN2)c1,inactive
7,CCC1NC(=O)c2cc(S(N)(=O)=O)c(Cl)cc2N1 (stereo not drawn),inactive
8,C[N+]1(CC2COC(c3ccccc3)(C3CCCCC3)O2)CCCCC1 (stereo not drawn),inactive
9,CC(=O)NC(=O)c1ccccc1O,inactive
10,c1ccc(-c2nc[nH]c2-c2ccccc2)cc1,inactive
11,Cc1cc(NS(=O)(=O)c2ccc(N)cc2)nc(C)n1,inactive
12,C#C[C@]1(O)CC[C@H]2[C@@H]3CCc4cc(OC)ccc4[C@H]3CC[C@@]21C,inactive
13,N/C(=N\N=C\c1ccc(Cl)cc1)N/N=C/c1ccc(Cl)cc1,inactive
14,CC(O)Cn1cnc2c1c(=O)n(C)c(=O)n2C (stereo not drawn),inactive
15,COC(=O)C(c1ccccc1Cl)N1CCc2sccc2C1 (stereo not drawn),inactive
16,Cc1cn([C@H]2C[C@H](F)[C@@H](CO)O2)c(=O)[nH]c1=O,inactive
17,CCCCc1cc2ccccc2c(OCCN(C)C)n1,inactive
18,NC(=O)C1(N2CCCCC2)CCN(CCCC(=O)c2ccc(F)cc2)CC1,inactive
19,COc1ccc(/C=N/NC(=O)c2ccncc2)cc1OC,inactive

row,SMILES,Potency
1,CCCCCCCCNC(C)C(O)c1ccc(SC(C)C)cc1 (stereo not drawn),inactive
2,COc1ccc(CCN(C)CCCN2CCc3cc(OC)c(OC)cc3CC2=O)cc1OC,inactive
3,CO[C@H]1C=CO[C@@]2(C)Oc3c(C)c(O)c4c(O)c(c(/C=N/N5CCN(C)CC5)c(O)c4c3C2=O)NC(=O)/C(C)=C\C=C[C@H](C)[C@H](O)[C@@H](C)[C@@H](O)[C@@H](C)[C@H](OC(C)=O)[C@@H]1C,inactive
4,CCN(CC)CCNC(=O)COc1ccc(OC)cc1,inactive
5,CC(=C(CCOC(=O)C(C)C)SSC(CCOC(=O)C(C)C)=C(C)N(C=O)Cc1cnc(C)nc1N)N(C=O)Cc1cnc(C)nc1N,inactive
6,O=C(O)CCc1nc2ccccc2[nH]1,inactive
7,C#C[C@]1(O)CC[C@H]2[C@@H]3[C@H](C)CC4=C(CCC(=O)C4)[C@H]3CC[C@@]21C,inactive
8,NS(=O)(=O)Cc1noc2ccccc12,inactive
9,Cc1cccc(C)c1NC(=O)CN1CCCC1,inactive
10,CCCCNc1ccc(C(=O)OCCOCCOCCOCCOCCOCCOCCOCCOCCOC)cc1,inactive
11,CC(=O)O[C@H]1C[C@@H]2CC[C@@H]3[C@H](CC[C@@]4(C)[C@H]3C[C@H]([N+]3(C)CCCCC3)[C@@H]4OC(C)=O)[C@@]2(C)C[C@@H]1N1CCCCC1,inactive
12,O=C(O)c1ccc(S(=O)(=O)N(Cl)Cl)cc1,inactive
13,CCc1cc(Cl)c(OC)c(C(=O)NC[C@@H]2CCCN2CC)c1O,inactive
14,O=S(c1cc(Cl)cc(Cl)c1O)c1cc(Cl)cc(Cl)c1O,inactive
15,CC(C)(C)CC(C)(C)c1ccc(O)c(-n2nc3ccccc3n2)c1,inactive
16,N[C@H](C(=O)O)[C@@H](O)c1ccc(O)c(O)c1,inactive
17,OC[C@H]1O[C@@H](Oc2ccc(O)cc2)[C@H](O)[C@@H](O)[C@@H]1O,inactive
18,O=C1C(=O)c2ccccc2C(O)=C1C1CCC(c2ccc(Cl)cc2)CC1 (stereo not drawn),inactive
19,CCOc1ccccc1OCCN[C@H](C)Cc1ccc(OC)c(S(N)(=O)=O)c1,inactive
